According to article PMC7862700, “An all-to-all approach to the identification of sequence-specific readers for epigenetic DNA modifications on cytosine”:

Assays:
Assay in all cases: DAPPL (digital affinity profiling via proximity ligation, sequencing); 10 mM Tris-HCl pH 7.5, 50 mM NaCl, 1 mM DTT, 4% glycerol, room temperature, 30 min; GST-TFs on glutathione beads, 16-mer random dsDNA library, 0.1% formaldehyde crosslink after washing; high values mean tight binding
Conditions in all cases: protein: recombinant; tags: N-terminal GST; dsDNA, one strand shown
ERF = target: T1, ERF (Homo sapiens, UniProt P50548 1-548)
T1 sequence: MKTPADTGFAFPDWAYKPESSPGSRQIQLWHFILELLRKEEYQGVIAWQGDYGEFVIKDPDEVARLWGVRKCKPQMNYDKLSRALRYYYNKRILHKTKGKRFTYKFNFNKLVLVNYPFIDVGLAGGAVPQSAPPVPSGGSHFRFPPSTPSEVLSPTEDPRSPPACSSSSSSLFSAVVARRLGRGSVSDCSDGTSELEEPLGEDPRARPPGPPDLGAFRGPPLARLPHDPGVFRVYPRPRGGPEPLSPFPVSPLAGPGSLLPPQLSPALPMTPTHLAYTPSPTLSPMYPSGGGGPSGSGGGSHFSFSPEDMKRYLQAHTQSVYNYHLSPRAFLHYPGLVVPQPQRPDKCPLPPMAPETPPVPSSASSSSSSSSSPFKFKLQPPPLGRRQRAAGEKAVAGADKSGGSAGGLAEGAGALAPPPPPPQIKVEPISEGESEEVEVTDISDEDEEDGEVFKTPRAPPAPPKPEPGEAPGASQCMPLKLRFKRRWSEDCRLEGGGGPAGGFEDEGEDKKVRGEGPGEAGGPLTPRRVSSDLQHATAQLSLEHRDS
Outline: (§1)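 The binding signal reported is, for every hexamer, its read frequency for a factor over its read frequency for the tag-only sample. Reads came from pools of yeast-expressed, GST-fused human transcription factors on glutathione beads, barcoded with DNA and mixed with that sample, which were incubated with 200 nmole of a random double-stranded 16-mer DNA library in Tris/NaCl/DTT/glycerol buffer at room temperature for 30 min. After washing, the pools were crosslinked with 0.1% formaldehyde, proximity-ligated with BsaI/T4 ligase for 1 h at 37 °C, PCR-amplified and sequenced on an Illumina NextSeq500.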

ETV3L = target: T2, ETV3L (Homo sapiens, UniProt Q6ZN32 1-361)
T2 sequence: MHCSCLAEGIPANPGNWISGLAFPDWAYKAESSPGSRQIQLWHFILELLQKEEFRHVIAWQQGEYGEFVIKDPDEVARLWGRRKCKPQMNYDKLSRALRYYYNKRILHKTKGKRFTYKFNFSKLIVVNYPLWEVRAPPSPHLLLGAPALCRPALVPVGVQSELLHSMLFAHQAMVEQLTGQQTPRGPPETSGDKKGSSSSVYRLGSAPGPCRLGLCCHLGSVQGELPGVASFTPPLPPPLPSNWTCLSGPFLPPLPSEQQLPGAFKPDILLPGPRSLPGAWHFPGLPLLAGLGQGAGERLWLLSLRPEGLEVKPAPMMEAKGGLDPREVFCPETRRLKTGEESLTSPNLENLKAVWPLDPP
Outline: as §1

ETS2 = target: T3, ETS2 (Homo sapiens, UniProt P15036 1-469)
T3 sequence: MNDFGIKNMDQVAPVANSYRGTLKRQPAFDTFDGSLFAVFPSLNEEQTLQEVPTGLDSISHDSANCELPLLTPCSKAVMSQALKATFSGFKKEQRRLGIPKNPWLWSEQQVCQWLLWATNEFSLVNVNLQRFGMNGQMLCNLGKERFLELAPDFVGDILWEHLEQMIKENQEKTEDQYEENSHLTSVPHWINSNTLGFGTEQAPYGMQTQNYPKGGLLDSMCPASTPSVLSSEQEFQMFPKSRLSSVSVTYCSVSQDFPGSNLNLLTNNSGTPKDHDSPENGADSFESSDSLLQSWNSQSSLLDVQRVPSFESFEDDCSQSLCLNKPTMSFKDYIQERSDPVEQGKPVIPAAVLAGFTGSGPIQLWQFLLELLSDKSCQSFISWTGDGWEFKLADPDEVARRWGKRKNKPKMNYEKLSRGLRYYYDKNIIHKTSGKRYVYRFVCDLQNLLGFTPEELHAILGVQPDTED
Outline: as §1

SPDEF = target: T4, SPDEF (Homo sapiens, UniProt O95238 1-335)
T4 sequence: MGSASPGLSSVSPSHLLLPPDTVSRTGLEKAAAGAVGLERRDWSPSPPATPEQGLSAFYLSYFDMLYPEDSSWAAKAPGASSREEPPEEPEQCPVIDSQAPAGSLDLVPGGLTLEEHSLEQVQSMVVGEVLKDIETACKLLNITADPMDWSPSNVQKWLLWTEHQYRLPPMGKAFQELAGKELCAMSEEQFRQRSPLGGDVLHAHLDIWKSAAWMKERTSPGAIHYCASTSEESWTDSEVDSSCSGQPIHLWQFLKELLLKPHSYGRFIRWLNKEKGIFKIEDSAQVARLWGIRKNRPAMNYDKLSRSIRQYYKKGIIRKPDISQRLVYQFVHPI
Outline: as §1

ELF5 = target: T5, ELF5 (Homo sapiens, UniProt Q9UKW6-2 1-255)
T5 sequence: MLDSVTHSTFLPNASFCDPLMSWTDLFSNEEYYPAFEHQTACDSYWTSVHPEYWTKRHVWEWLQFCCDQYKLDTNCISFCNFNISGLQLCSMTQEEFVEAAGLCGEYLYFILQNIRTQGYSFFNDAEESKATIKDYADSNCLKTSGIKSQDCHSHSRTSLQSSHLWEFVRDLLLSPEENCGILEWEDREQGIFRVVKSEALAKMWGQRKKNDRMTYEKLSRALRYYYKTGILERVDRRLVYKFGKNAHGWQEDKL
Outline: as §1

ETV3 = target: T6, ETV3 (Homo sapiens, UniProt P41162-2 1-143)
T6 sequence: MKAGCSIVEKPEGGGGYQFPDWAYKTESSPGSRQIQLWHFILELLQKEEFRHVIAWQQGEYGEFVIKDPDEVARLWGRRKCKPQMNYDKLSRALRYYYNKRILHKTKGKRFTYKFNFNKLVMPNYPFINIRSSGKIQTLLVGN
Outline: as §1

ETV6 = ETV6 (Homo sapiens, UniProt P41212 1-452)
Sequence of ETV6 (P41212 whole entry): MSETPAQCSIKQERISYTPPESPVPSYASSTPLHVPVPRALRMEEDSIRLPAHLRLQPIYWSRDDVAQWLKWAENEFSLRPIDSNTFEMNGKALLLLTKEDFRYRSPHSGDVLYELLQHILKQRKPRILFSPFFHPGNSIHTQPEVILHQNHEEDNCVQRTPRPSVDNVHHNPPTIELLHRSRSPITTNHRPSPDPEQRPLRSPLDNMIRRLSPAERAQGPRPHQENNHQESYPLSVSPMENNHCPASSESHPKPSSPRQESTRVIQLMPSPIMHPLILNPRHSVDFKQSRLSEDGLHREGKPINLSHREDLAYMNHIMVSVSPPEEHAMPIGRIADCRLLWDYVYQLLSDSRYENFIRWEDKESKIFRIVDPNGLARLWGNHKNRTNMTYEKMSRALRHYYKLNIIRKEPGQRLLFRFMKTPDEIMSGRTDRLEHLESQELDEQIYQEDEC
Outline: as §1

ETV7 = target: T7, ETV7 (Homo sapiens, UniProt Q9Y603 1-341)
T7 sequence: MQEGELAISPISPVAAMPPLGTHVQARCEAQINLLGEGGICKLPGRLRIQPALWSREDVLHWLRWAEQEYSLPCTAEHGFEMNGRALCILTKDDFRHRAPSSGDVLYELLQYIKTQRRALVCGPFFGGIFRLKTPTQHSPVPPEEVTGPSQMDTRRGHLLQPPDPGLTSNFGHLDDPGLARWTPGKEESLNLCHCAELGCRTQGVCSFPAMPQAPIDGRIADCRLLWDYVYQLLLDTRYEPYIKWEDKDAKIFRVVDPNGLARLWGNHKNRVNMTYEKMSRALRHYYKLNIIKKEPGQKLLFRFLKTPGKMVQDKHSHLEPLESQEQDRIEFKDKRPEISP
Outline: as §1

| Sequence | binding signal (ERF) | binding signal (ETV3L) | binding signal (ETS2) | binding signal (SPDEF) | binding signal (ELF5) | binding signal (ETV3) | binding signal (ETV6) | binding signal (ETV7) |
| --- | --- | --- | --- | --- | --- | --- | --- | --- |
| TAGGTT | 1.06 fold enrichment (6-mer frequency, TF over GST control) | 1.08 fold enrichment (6-mer frequency, TF over GST control) | 1.06 fold enrichment (6-mer frequency, TF over GST control) | 1.17 fold enrichment (6-mer frequency, TF over GST control) | 1.06 fold enrichment (6-mer frequency, TF over GST control) | 1.14 fold enrichment (6-mer frequency, TF over GST control) | 1.16 fold enrichment (6-mer frequency, TF over GST control) | – |
| TCTACA | 1.31 fold enrichment (6-mer frequency, TF over GST control) | 1.21 fold enrichment (6-mer frequency, TF over GST control) | 1.29 fold enrichment (6-mer frequency, TF over GST control) | 1.27 fold enrichment (6-mer frequency, TF over GST control) | 1.19 fold enrichment (6-mer frequency, TF over GST control) | 1.18 fold enrichment (6-mer frequency, TF over GST control) | 1.19 fold enrichment (6-mer frequency, TF over GST control) | – |
| TTGGGC | 1.12 fold enrichment (6-mer frequency, TF over GST control) | 1.22 fold enrichment (6-mer frequency, TF over GST control) | 1.12 fold enrichment (6-mer frequency, TF over GST control) | 1 fold enrichment (6-mer frequency, TF over GST control) | – | 1.04 fold enrichment (6-mer frequency, TF over GST control) | 1.11 fold enrichment (6-mer frequency, TF over GST control) | 1.09 fold enrichment (6-mer frequency, TF over GST control) |
| CTGTGC | 1.12 fold enrichment (6-mer frequency, TF over GST control) | 1.13 fold enrichment (6-mer frequency, TF over GST control) | 1.18 fold enrichment (6-mer frequency, TF over GST control) | 1.12 fold enrichment (6-mer frequency, TF over GST control) | 1 fold enrichment (6-mer frequency, TF over GST control) | 1.19 fold enrichment (6-mer frequency, TF over GST control) | 1.22 fold enrichment (6-mer frequency, TF over GST control) | – |
| ATTGAA | 1.14 fold enrichment (6-mer frequency, TF over GST control) | 1.1 fold enrichment (6-mer frequency, TF over GST control) | 1.09 fold enrichment (6-mer frequency, TF over GST control) | 1.07 fold enrichment (6-mer frequency, TF over GST control) | – | 1.03 fold enrichment (6-mer frequency, TF over GST control) | 1.08 fold enrichment (6-mer frequency, TF over GST control) | 1.14 fold enrichment (6-mer frequency, TF over GST control) |
| CACACG | 1.12 fold enrichment (6-mer frequency, TF over GST control) | 1.21 fold enrichment (6-mer frequency, TF over GST control) | 1.12 fold enrichment (6-mer frequency, TF over GST control) | 1.16 fold enrichment (6-mer frequency, TF over GST control) | 1.04 fold enrichment (6-mer frequency, TF over GST control) | 1.1 fold enrichment (6-mer frequency, TF over GST control) | 1.18 fold enrichment (6-mer frequency, TF over GST control) | – |
| GATACG | 1.12 fold enrichment (6-mer frequency, TF over GST control) | 1.1 fold enrichment (6-mer frequency, TF over GST control) | 1.11 fold enrichment (6-mer frequency, TF over GST control) | 1.35 fold enrichment (6-mer frequency, TF over GST control) | 1.1 fold enrichment (6-mer frequency, TF over GST control) | 1.12 fold enrichment (6-mer frequency, TF over GST control) | 1.09 fold enrichment (6-mer frequency, TF over GST control) | – |
| CTCCAG | 1.2 fold enrichment (6-mer frequency, TF over GST control) | 1.2 fold enrichment (6-mer frequency, TF over GST control) | 1.19 fold enrichment (6-mer frequency, TF over GST control) | 1.16 fold enrichment (6-mer frequency, TF over GST control) | 1.15 fold enrichment (6-mer frequency, TF over GST control) | 1.23 fold enrichment (6-mer frequency, TF over GST control) | – | – |
| GTTTGG | 1.11 fold enrichment (6-mer frequency, TF over GST control) | 1.09 fold enrichment (6-mer frequency, TF over GST control) | 1.07 fold enrichment (6-mer frequency, TF over GST control) | – | 1.1 fold enrichment (6-mer frequency, TF over GST control) | 1.1 fold enrichment (6-mer frequency, TF over GST control) | – | 1.12 fold enrichment (6-mer frequency, TF over GST control) |
| TAGCGA | 1.19 fold enrichment (6-mer frequency, TF over GST control) | 1.02 fold enrichment (6-mer frequency, TF over GST control) | 1.01 fold enrichment (6-mer frequency, TF over GST control) | 1.02 fold enrichment (6-mer frequency, TF over GST control) | – | – | 1 fold enrichment (6-mer frequency, TF over GST control) | – |
| CTGGCC | 1.19 fold enrichment (6-mer frequency, TF over GST control) | 1.11 fold enrichment (6-mer frequency, TF over GST control) | 1.17 fold enrichment (6-mer frequency, TF over GST control) | – | 1.01 fold enrichment (6-mer frequency, TF over GST control) | 1.06 fold enrichment (6-mer frequency, TF over GST control) | 1.23 fold enrichment (6-mer frequency, TF over GST control) | 1.03 fold enrichment (6-mer frequency, TF over GST control) |
| GCTCGA | 1.24 fold enrichment (6-mer frequency, TF over GST control) | 1.26 fold enrichment (6-mer frequency, TF over GST control) | 1.19 fold enrichment (6-mer frequency, TF over GST control) | – | 1.1 fold enrichment (6-mer frequency, TF over GST control) | 1.14 fold enrichment (6-mer frequency, TF over GST control) | 1.25 fold enrichment (6-mer frequency, TF over GST control) | 1.11 fold enrichment (6-mer frequency, TF over GST control) |
| TTTCGC | 1.1 fold enrichment (6-mer frequency, TF over GST control) | 1.25 fold enrichment (6-mer frequency, TF over GST control) | 1.14 fold enrichment (6-mer frequency, TF over GST control) | – | 1.08 fold enrichment (6-mer frequency, TF over GST control) | 1.13 fold enrichment (6-mer frequency, TF over GST control) | 1.11 fold enrichment (6-mer frequency, TF over GST control) | 1.16 fold enrichment (6-mer frequency, TF over GST control) |
| AAGCAA | 1.01 fold enrichment (6-mer frequency, TF over GST control) | 1.01 fold enrichment (6-mer frequency, TF over GST control) | 1.11 fold enrichment (6-mer frequency, TF over GST control) | – | 1.03 fold enrichment (6-mer frequency, TF over GST control) | 1.12 fold enrichment (6-mer frequency, TF over GST control) | 1.02 fold enrichment (6-mer frequency, TF over GST control) | 1.05 fold enrichment (6-mer frequency, TF over GST control) |
| GCTGGC | 1.12 fold enrichment (6-mer frequency, TF over GST control) | 1.04 fold enrichment (6-mer frequency, TF over GST control) | 1.04 fold enrichment (6-mer frequency, TF over GST control) | – | 1 fold enrichment (6-mer frequency, TF over GST control) | 1.1 fold enrichment (6-mer frequency, TF over GST control) | 1.02 fold enrichment (6-mer frequency, TF over GST control) | 1.12 fold enrichment (6-mer frequency, TF over GST control) |
| GCGCCT | 1.05 fold enrichment (6-mer frequency, TF over GST control) | 1.07 fold enrichment (6-mer frequency, TF over GST control) | 1.02 fold enrichment (6-mer frequency, TF over GST control) | – | 1.04 fold enrichment (6-mer frequency, TF over GST control) | 1.1 fold enrichment (6-mer frequency, TF over GST control) | 1.12 fold enrichment (6-mer frequency, TF over GST control) | 1.06 fold enrichment (6-mer frequency, TF over GST control) |
